Assay results reported in PubChem BioAssay (NCI).
This is part of a sample that, as a whole, favours compounds with a hit. Of some 79,000 tested, about 15% had one in any assay. Rule as the data show it: active = growth inhibition above about 70%; inactive = the rest. Where a SMILES comes first, the peptide text is derived from it. Bridges are numbered along the chain shown (N, C = ends). [ ]: non-standard residue; d: D form. Aib = CC(C)(N)C(=O)O; βAla = NCCC(=O)O

Experiments:
[1] = NCI Yeast Anticancer Drug Screen. Data for the rad50 strain (AID 155);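 also: 0% = growth of vehicle-only cultures of the same strain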; conditions: S. cerevisiae rad50 strain growth inhibition, active compounds read high; at 50.0 µM unless noted
In short: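 Yeast carrying a defined DNA repair defect were exposed to test compounds, and growth was compared with vehicle-treated controls to give percent inhibition.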

[2] = NCI Yeast Anticancer Drug Screen. Data for the mec2-1 strain (AID 157); conditions: S. cerevisiae mec2-1 strain, active compounds read high; at 50.0 µM unless noted
In short: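 Strain: mec2-1 (DNA repair/cell cycle alteration). Compound exposure, then growth measured; inhibition expressed relative to vehicle.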

[3] = NCI Yeast Anticancer Drug Screen. Data for the sgs1 mgt1 strain (AID 161);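 also: 0% = growth of cultures given vehicle only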; conditions: S. cerevisiae sgs1 mgt1 strain, active compounds read high; at 50.0 µM unless noted
In short: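 Inhibition of yeast growth, normalised to vehicle-treated controls, is reported for a strain bearing genetic alterations in DNA damage repair.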

[4] = NCI Yeast Anticancer Drug Screen. Data for the cln2 rad14 strain (AID 165);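 also: 0% = growth equal to vehicle treated cultures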; conditions: S. cerevisiae cln2 rad14 strain, active compounds read high; at 50.0 µM unless noted
In short: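 Compounds are applied to the cln2 rad14 yeast strain, and growth is then compared with that of vehicle-treated cultures to give inhibition.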

[5] = NCI Yeast Anticancer Drug Screen. Data for the bub3 strain (AID 167); conditions: S. cerevisiae bub3 mutant strain, active compounds read high; at 50.0 µM unless noted
In short: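 Compounds were applied to a genetically altered yeast strain carrying a cell-cycle control defect. Growth inhibition was scored against vehicle-treated controls.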

[6] = NCI Yeast Anticancer Drug Screen. Data for the mlh1 rad18 strain (AID 175); conditions: S. cerevisiae mlh1 rad18 strain growth inhibition, active compounds read high; at 50.0 µM unless noted
In short: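 Read-out is yeast growth inhibition, calculated against vehicle-only controls. The compound was applied to a strain engineered with DNA damage repair alterations.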

Measured: growth inhibition

CC(=O)CC(=O)Nc1ccc2ccccc2c1
inactive: [1] -1.9% | [2] -12% | [3] -8.3% | [4] -36.4% | [5] -37.9% | [6] -14.6%

CNc1ccc(C=C2C=CC=C2)cc1
inactive: [1] 41.2% | [2] 1.7% | [3] 48.7% | [4] 5.2% | [5] 7.4% | [6] 55.7%

CCCCCCCCCCCCCCCCS(=O)(=O)N(/N=c1/sc2ccccc2n1C)C(=O)OCC
inactive: [1] -29.4% | [2] -32.3% | [3] -13.3% | [4] 21.4% | [5] -12.2% | [6] -27.8%

ClC(=Nc1cccc2ccccc12)N(c1ccccc1)c1ccccc1
inactive: [1] -8.45% | [2] 7.45% | [3] -9.3% | [4] 3.8% | [5] 7.15% | [6] -4.05%

NC(=O)c1ccccc1OC(=O)Nc1ccc(F)c([N+](=O)[O-])c1
inactive: [1] 3.75% | [2] 26.6% | [3] 12.4% | [4] -1.95% | [5] 20.7% | [6] 12.1%

S=c1c(-c2ccccc2)cnc2sccn12
inactive: [1] 40.9% | [2] 29.8% | [3] 8.3% | [4] -22.6% | [5] 19.8% | [6] 18.4%

NC1=CN(CCCO)C2=N/C(=C\c3ccccc3)C(=O)N12
inactive: [1] 14.2% | [2] -3.65% | [3] 26.4% | [4] 8.9% | [5] -3.3% | [6] 12.7%

CCOc1cc(/C=N/NC(=O)c2ccccc2NC(=O)c2ccccc2Cl)ccc1O
inactive: [1] 11.3% | [2] -1.9% | [3] -7.05% | [4] -1.8% | [5] 3.05% | [6] -9.3%

CC1(C)OCC(C2OC3OC(C)(C)OC3C2N)O1 (configuration not stated)
inactive: [1] 10.8% | [2] 10.7% | [3] 11.1% | [4] -2.95% | [5] 21.8% | [6] 5.4%

CCCCSc1ncnc2nc[nH]c12
inactive: [1] -38% | [2] -15.4% | [3] -9.05% | [4] -21.4% | [5] -7.45% | [6] -15.7%

CC1(C)NC(=O)C(NC(=O)C(N)CC(=O)O)CCCCNC(=O)CCNC1=O (configuration not stated) (H-DK[Aib][βAla]; lactam 2-C; configuration not given here)
inactive: [1] -4.35% | [2] -67.5% | [3] -32.3% | [4] -10.6% | [5] 6.35% | [6] -17.9%

CC1(C)OC(=O)C(=Cc2ccc3c(c2)OCO3)C(=O)O1
inactive: [1] 16.1% | [2] 4.25% | [3] -3.65% | [4] 19% | [5] -8% | [6] 5.1%

O=C1CC(Br)C(c2ccccc2)(c2ccccc2)O1 (configuration not stated)
inactive: [1] 32.2% | [2] 9.4% | [3] 33.6% | [4] 46.3% | [5] 14.2% | [6] 32%

CC1(CO)C2CCC(CC2)C1CO (configuration not stated)
inactive: [1] -3% | [2] 1.85% | [3] -4.4% | [4] -20.2% | [5] -5.1% | [6] 2.5%

Cc1ccc2c(-c3cccc4ccccc34)c3ccccc3cc2c1
inactive: [1] 5.45% | [2] 9.65% | [3] -12% | [4] -8.4% | [5] 8.95% | [6] -7.75%

COc1cc(Nc2nc3ccc(C(F)(F)F)cc3nc2C(=O)O)cc(OC)c1OC
inactive: [1] 15.8% | [2] 20.3% | [3] 29.9% | [4] 48.7% | [5] 24.8% | [6] 10.3%

S=C1NCN2CCN(CC2)CNC(=S)C(=S)NCN2CCN(CC2)CNC1=S
inactive: [1] 39.2% | [2] 40.6% | [3] 13% | [4] 55.8% | [5] 48.9% | [6] 57.6%

CC1CCC2COC(=O)CCC2(C)C1C (configuration not stated)
inactive: [1] 5.95% | [2] 0.7% | [3] -9.75% | [4] -40.9% | [5] -17.4% | [6] -22.9%

CCN(CC)C(=O)c1c(Cl)cc(N(CC)CC)oc1=O
inactive: [1] -21.7% | [2] -11.8% | [3] -42% | [4] -23.5% | [5] -41.1% | [6] -54.5%

Cc1ccc(NC(=O)C2CCCCC2)cc1
inactive: [1] 5.85% | [2] 3.3% | [3] -6.6% | [4] 10.6% | [5] -6.25% | [6] -1.6%

CN(C)CCS(=O)(=O)c1ccc(Cl)cc1
inactive: [1] 38.9% | [2] 14.6% | [3] 14.4% | [4] 16.5% | [5] 9.85% | [6] 20.6%

CCOCC(Br)C(OCC)OCC (configuration not stated)
inactive: [1] 19.2% | [2] -6.65% | [3] 8.15% | [4] 20.9% | [5] 0.45% | [6] 26.1%

Oc1cc(O)c2c(c1)OC(c1ccc(O)c(O)c1)C(O)C2O (configuration not stated)
inactive: [1] 20.2% | [2] 6.6% | [3] 14.3% | [4] -3.55% | [5] 21.2% | [6] 30.9%

CCCc1onc(-c2noc(CCC)c2CC)c1CC
inactive: [1] 15.8% | [2] -6.65% | [3] -1.9% | [4] 9.85% | [5] -19.4% | [6] 15.7%

CCOC(=O)Nc1nc2ccccc2n1CN1CCCC1
inactive: [1] -4.7% | [2] -17.9% | [3] -11.3% | [4] 3.65% | [5] 22.4% | [6] 18.8%

CC(C)N(C(C)C)S(=O)(=O)c1ccccc1C(O)(c1ccccc1)c1ccccc1
inactive: [1] 47.5% | [2] -1.15% | [3] 39.4% | [4] -7.35% | [5] -0.95% | [6] 5.9%

O=C1CN(c2ccccc2)C(=O)CN1NCNN1CC(=O)N(c2ccccc2)CC1=O
inactive: [1] -27.4% | [2] 2.1% | [3] -1.5% | [4] 4.35% | [5] -10% | [6] -5%

Cc1cc(C)c(CC(C)C)c(C)c1
inactive: [1] 1.85% | [2] 6.25% | [3] 17.4% | [4] 31.4% | [5] 2.4% | [6] -2.45%

c1ccc(OC2=NC3=S(S2)SC(Oc2ccccc2)=N3)cc1
inactive: [1] 43.2% | [2] -4.15% | [3] 56.7% | [4] 10.6% | [5] 12.5% | [6] -3.35%

O=C1c2ccccc2C(=O)c2c3c(cc(NCCNCCO)c21)N(CCO)CCN3
inactive: [1] 29.4% | [2] 18.4% | [3] 33.8% | [4] 10.3% | [5] 34.8% | [6] 29.1%

CN1CCN(C(=S)N(C)C(=O)c2ccco2)CC1
inactive: [1] -37.8% | [2] -36.9% | [3] -48.9% | [4] -8.85% | [5] -44.4% | [6] -40.1%

Cc1ccnc(NS(=O)(=O)c2ccc(N=[N+]=[N-])cc2)n1
inactive: [1] -3.2% | [2] -6% | [3] 1.9% | [4] -7.4% | [5] -17.6% | [6] -14%

C=C(C)c1ccc(C(C)C)cc1
inactive: [1] -38.5% | [2] -40.1% | [3] -24.6% | [4] 4.55% | [5] -13.6% | [6] -3.25%

CCc1nc(N)nc(N)c1-c1ccc(NC2CCCCC2)c([N+](=O)[O-])c1
inactive: [1] 10.3% | [2] 14.2% | [3] 16.1% | [4] 17.9% | [5] -6.05% | [6] 27.1%

Cc1ccc(NC(=O)CC/C(CC(=O)c2ccc(F)cc2)=N\NC(=O)C(=O)NN)cc1C
inactive: [1] -11.3% | [2] -5.2% | [3] -9.55% | [4] -3.3% | [5] -1.7% | [6] -1.25%

O=C1OC(C2OC(=O)C(=O)C2C2CCCCCCC2=O)C(C2CCCCCCC2=O)C1=O (configuration not stated)
inactive: [1] 45.5% | [2] 9.15% | [3] 29.4% | [4] 32.9% | [5] 39.2% | [6] 26.4%

NC1=CNC(=O)C1
inactive: [1] 1.65% | [2] 1.45% | [3] -3.05% | [4] -1.65% | [5] 14.1% | [6] -7.4%
